# Inconclusive results are not listed. A call without a number means that no potency is given here. Values without a mark were called inactive. Calls of active or inactive are those of the source. Calls come from the whole dose curve; as a rule, active = well fitted curve in the direction sought with a large enough effect; inconclusive = small, poorly fitted or top-dose-only effect, or another doubt; inactive = no such curve, though single readings can be large; an effect the other way counts as inactive or inconclusive. Square brackets hold non-standard residues; d marks the D form. Peptide text beside a SMILES is read from it. ξ: configuration not given here. ξPhe(βξ-Me) = CC(c1ccccc1)C(N)C(=O)O; GABA = NCCCC(=O)O
# Legend:
# [1] = molecular target: Cellular tumor antigen p53 (Homo sapiens) (UniProt P04637); assay: Primary qHTS for small molecule compounds that upregulate eGFP-tagged delta133p53alpha (in N-terminal) cells. (AID 2060322); conditions: NCI-H358 eGFP-delta133p53alpha fluorescence, 24 h; activation: hits give high values; note: nearly all actives have a fitted effect of over 75% in size; note: potency is the fitted concentration of half-maximal effect
# Sequence of Cellular tumor antigen p53 (Homo sapiens) (P04637 whole entry, looked up): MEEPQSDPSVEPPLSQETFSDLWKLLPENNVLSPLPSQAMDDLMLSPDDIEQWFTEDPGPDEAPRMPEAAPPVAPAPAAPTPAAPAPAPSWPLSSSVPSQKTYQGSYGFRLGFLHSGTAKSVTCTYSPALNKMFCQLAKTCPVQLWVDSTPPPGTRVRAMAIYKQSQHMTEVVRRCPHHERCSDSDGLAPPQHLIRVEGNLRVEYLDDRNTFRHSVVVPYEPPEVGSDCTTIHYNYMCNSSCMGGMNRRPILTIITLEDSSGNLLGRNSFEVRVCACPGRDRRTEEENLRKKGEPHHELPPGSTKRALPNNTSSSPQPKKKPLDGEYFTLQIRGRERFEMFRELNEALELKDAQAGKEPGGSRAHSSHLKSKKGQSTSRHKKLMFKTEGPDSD
# Outline: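 NCI-H358 cells pre-induced 24 h with 10 ng/ml doxycycline to express N-terminal eGFP-delta133p53alpha, then dosed 24 h at 37C without doxycycline; fixed, Hoechst-stained, GFP intensity by laser scanning cytometry, normalized to DMSO (0%) and 57.5 uM 5-azacytidine (100%).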
# [2] = molecular target: Aldehyde dehydrogenase, mitochondrial (Homo sapiens) (UniProt P05091); assay: qHTS for Inhibitors of the Aldehyde Dehydrogenase Family (ALDH2) Primary screen (AID 2061308); conditions: ALDH2 enzyme inhibition qHTS, 1536-well; series mostly up to 56 µM; note: nearly all actives have a fitted effect of over 55% in size
# [3] = molecular target: Retinaldehyde dehydrogenase 3 (Homo sapiens) (UniProt P47895); assay: qHTS for Inhibitors of the Aldehyde Dehydrogenase Family (ALDH1A3) Primary screen (AID 2061315); conditions: ALDH inhibition qHTS; series mostly up to 56 µM
SMILES,activation [1] [%],Potency [2],Potency [3],Potency [1],"activity change, negative = inhibition [2]","activity change, negative = inhibition [3]"
CC(=O)[C@@H]1CC[C@]2(C(=O)O)CC[C@]3(C)C(CCC4[C@@]5(C)CC[C@H](O)C(C)(C)C5CC[C@]43C)C12 (some centres undefined),8.4,inactive,inactive,,,
CC1COC2(OC3CC4C5CC(O[C@@H]6O[C@H](C)[C@@H](O[C@@H]7O[C@@H](C)[C@H](O)[C@@H](O)[C@H]7O)[C@H](O)[C@H]6O)C6CC(O)CCC6(C)C5CCC4(C)C3C2C)C(O)C1 (some centres undefined),-10.7,inactive,inactive,,,
COC(=O)CC(O)CC(O)/C=C/c1c(C)ccc2c1C(O)CC(C)C2 (centres undefined),-14.5,inactive,inactive,,,
CC1CCCC(SCC(O)C(=O)O)CC(=O)c2c(O)cc(O)cc2CC(=O)O1 (centres undefined),-1.53,inactive,inactive,,,
CC(O)/C=C/C1C(C)C(O[C@@H]2O[C@H](CO)[C@@H](O)[C@H](O)[C@H]2O)C(O)CC1(C)C (some centres undefined),12.2,inactive,inactive,,,
CCC(=O)O[C@]1(C(=O)CCl)[C@@H](C)C[C@H]2[C@@H]3C[C@H](F)C4=CC(=O)C=C[C@]4(C)[C@@]3(F)[C@@H](O)C[C@@]21C,17.9,inactive,inactive,,,
C=C[C@H]1[C@H](O[C@@H]2O[C@H](CO)[C@@H](O)[C@H](O)[C@H]2O)OC=C2C(=O)N3Cc4c([nH]c5ccccc5c4=O)[C@@H]3C[C@H]21,0.893,inactive,inactive,,,
COc1ccc2c(c1)C(C(=O)N(Cc1ccc(N(C)C)cc1)c1ccc(C(C)C)cc1)CCC2 (centres undefined),1,inactive,inactive,,,
CC1NC(=O)CCCNC(=O)C(Cc2c[nH]c3ccccc23)NC(=O)C(C)NC(=O)C(C(C)C)NC(=O)C(C(C)c2ccccc2)NC(=O)C(C(C)C)NC1=O (stereo not drawn) (cyclo([GABA]AV[ξPhe(βξ-Me)]VAW); configuration not given here),6.11,inactive,inactive,,,
C/C(CO)=C1/CCC23COC(C2)C(O)(C(=O)O)CCC13 (centres undefined),0,inactive,inactive,,,
COC(=O)C(C)C1CCC2(C)C(=O)C=CC(C)(O)C2C1O (centres undefined),26,inactive,inactive,,,
CCOc1cc(CNC2CCCC2)cc(Cl)c1OCc1ccc(Cl)cc1,,inactive,inactive,21.3 µM (active),,
CC(=O)N1c2ccccc2C2(O)CC3C(=O)NC(CC(C)C)C(=O)N3C12 (centres undefined),-32.8,inactive,inactive,,,
C=C[C@H]1[C@H](O[C@@H]2O[C@H](CO[C@@H]3OC[C@](O)(CO)[C@H]3O)[C@@H](O)[C@H](O)[C@H]2O)OC=C2C(=O)OCC[C@H]21,5.36,inactive,inactive,,,
C=C(C)C1CC2(CO)C(=CC1=O)CCC(O)C2C (centres undefined),-4.58,inactive,inactive,,,
C[C@@H]1O[C@@H](O[C@@H]2[C@@H](O[C@@H]3O[C@@H](C)[C@H](O[C@@H]4OC[C@H](O)[C@H](O[C@@H]5OC[C@@H](O)[C@H](O)[C@H]5O)[C@H]4O)[C@@H](O[C@@H]4OC[C@](O)(CO)[C@H]4O)[C@H]3O)[C@H](OC(=O)[C@]34CCC(C)(C)C[C@H]3C3=CCC5[C@@]6(C)C[C@H](O)[C@H](O[C@@H]7O[C@H](CO[C@@H]8OC[C@H](O)[C@H](O)[C@H]8O)[C@@H](O)[C@H](O)[C@H]7O)C(C)(C)C6CC[C@@]5(C)[C@]3(C)C[C@H]4O)OC[C@H]2O)[C@H](O)[C@H](O)[C@H]1O (some centres undefined),-8.4,,,,17% [at 11.2 µM],8.86% [at 11.2 µM]
NS(=O)(=O)Nc1ncnc(OCCOc2ncc(Br)cn2)c1-c1ccc(Br)cc1,18.1,inactive,inactive,,,
C=C1[C@@H]2CC[C@@]3(C)[C@H](c4ccoc4)OC(=O)C[C@]13O[C@H]1CC(=O)C(C)(C)[C@H](CC(=O)OC)[C@]12C,-26.7,inactive,inactive,,,
CC(O)C(=O)/C=C/C=C/C(=O)OC1C=C2COC(=O)C2(O)C2(C)CCCC(C)(C)C12 (centres undefined),10.7,inactive,inactive,,,
CCC(O)(C(=O)OCc1ccccc1NC(=O)CCC(=O)O)C(C)O (centres undefined),4.58,inactive,inactive,,,
CCNC(=O)Nc1ccc(-c2nc3c(c(N4CCOCC4C)n2)CCN(C2COC2)C3)cc1 (centres undefined),12.4,inactive,inactive,,,
Cc1cc(C(N)=O)ccc1-n1c(CCC(=O)O)ccc1-c1ccc(-n2ccnc2)cc1,-2.68,inactive,inactive,,,

SMILES,activation [1] [%],Potency [2],Potency [3],Potency [1],"activity change, negative = inhibition [2]","activity change, negative = inhibition [3]"
C/C=C/C(O)C1OC(=O)CC1Nc1ccc(C(=O)O)cc1 (centres undefined),5.34,inactive,inactive,,,
CC(=O)c1c(C)cc(O)cc1O[C@@H]1O[C@H](CO)[C@@H](O)[C@H](O)[C@H]1O,-17.6,inactive,inactive,,,
C[C@@H]1O[C@@H](O[C@H]2[C@H](O)[C@@H](O)[C@H](O[C@H]3[C@H](O[C@H]4CC[C@@]5(C)C(=CC[C@@H]6C5CC[C@]5(C)[C@@H]7[C@H](C[C@@H]65)O[C@]5(CC[C@@](C)(CO[C@@H]6O[C@H](CO)[C@@H](O)[C@H](O)[C@H]6O)O5)[C@H]7C)C4)O[C@H](CO)[C@@H](O)[C@@H]3O)O[C@@H]2CO)[C@H](O)[C@H](O)[C@H]1O (some centres undefined),,inactive,inactive,3.6 µM (active),,
CC(C)(C)NC(=O)[C@H]1CC[C@H]2[C@@H]3CC[C@H]4NC(=O)CC[C@]4(C)[C@H]3CC[C@]12C,21.7,inactive,inactive,,,
N#Cc1cccc(C(=O)Nc2cc(-c3ccccc3)nn2-c2ccccc2)c1,-0.893,inactive,inactive,,,
C[C@H]1CC(=O)C2=C(C1)C(O)C(O)[C@@]1(O)[C@H]2C(=O)c2cccc(O)c2[C@@H]1O (some centres undefined),3.05,inactive,inactive,,,
CC1CC(=O)C2=C(CCC3(O)C(O)c4c(O)cccc4C(=O)C23O)C1 (centres undefined),12.2,inactive,inactive,,,
O=C1Nc2ccc(O)cc2O[C@H]1O[C@@H]1O[C@H](CO)[C@@H](O)[C@H](O)[C@H]1O,-16.8,inactive,inactive,,,
CC(=C/C(=O)O)/C=C/[C@]1(O)[C@@]2(C)CO[C@]1(C)C[C@H](O[C@@H]1O[C@H](CO)[C@@H](O)[C@H](O)[C@H]1O)C2,-16.1,inactive,inactive,,,
COC(=O)C1=C[C@@H](O)[C@@H](O)[C@H](O[C@@H]2O[C@H](CO)[C@@H](O)[C@H](O)[C@H]2OC(=O)/C=C/c2ccccc2)C1,-26,inactive,inactive,,,
O=C(CO)[C@@H](O)[C@H](O[C@@H]1O[C@H](CO)[C@H](O)[C@H](O)[C@H]1O)[C@H](O)CO,28.3,inactive,inactive,,,
C[C@@H]1O[C@@H](O[C@H]2[C@H](O[C@H]3CC[C@@]4(C)C(CC[C@]5(C)C4CC=C4C6CC(C)(C)CC[C@]6(C(=O)O[C@@H]6O[C@H](CO[C@@H]7O[C@H](CO)[C@@H](O[C@@H]8O[C@@H](C)[C@H](O)[C@@H](O)[C@H]8O)[C@H](O)[C@H]7O)[C@@H](O)[C@H](O)[C@H]6O)CC[C@]45C)[C@]3(C)CO)OC[C@H](O)[C@@H]2O)[C@H](O)[C@H](O)[C@H]1O (some centres undefined),3.82,,,,15.8% [at 11.2 µM],17.4% [at 11.2 µM]
CC1(C)CC2C3=CCC4[C@@]5(C)CC[C@H](OC6OCC(O)C(OC7OC(CO)C(O)C(O)C7O)C6O)C(C)(C)C5CC[C@@]4(C)[C@]3(C)C[C@H](O)[C@@]2(CO)[C@H](OC(=O)c2ccccc2)C1 (some centres undefined),19.8,inactive,inactive,,,
CC(C)(O)C1CC=C(C(=O)OC[C@H]2O[C@@H](OC(=O)C3=CCC(C(C)(C)O)CC3)[C@H](O)[C@@H](O)[C@@H]2O)CC1 (some centres undefined),-8.4,inactive,inactive,,,
CC(C)(C)OC(=O)N1CCC(OCc2nc(-c3ccncc3)no2)CC1,-3.34,inactive,inactive,,,
C[C@@H]1O[C@@H](O[C@H]2[C@@H](OC(=O)[C@]34CCC(C)(C)CC3C3=CCC5[C@@]6(C)C[C@H](O)[C@H](O[C@@H]7O[C@H](C(=O)O)[C@@H](O)[C@H](O)[C@H]7O)[C@@](C)(C(=O)O)C6CC[C@@]5(C)[C@]3(C)CC4)OC[C@H](O)[C@@H]2O)[C@H](O)[C@H](O)[C@H]1O[C@@H]1OC[C@@H](O)[C@H](O)[C@H]1O (some centres undefined),-8.93,inactive,inactive,,,
CC(C)(O)C1CCC2(C)C3C(O)C4C(C13)C42CO (centres undefined),3.57,inactive,inactive,,,
C[C@@H]1CC[C@@]2(OC1)O[C@H]1C[C@H]3[C@@H]4CC=C5C[C@@H](O)CC[C@]5(C)[C@H]4CC[C@]3(C)[C@H]1[C@@H]2C,-4.46,inactive,inactive,,,
C/C=C(\C)C(=O)O[C@@H](C)[C@H]1CC[C@]2(O)C3CCC4C[C@@H](OC5CC(OC)C(OC6CC(OC)C(OC7CC(OC)C(OC8OC(C)C(OC9OC(CO)C(O)C(O)C9O)C(OC)C8O)C(C)O7)C(C)O6)C(C)O5)CC[C@]4(C)C3[C@H](O)[C@@H](O)[C@]12C (some centres undefined),8.04,,,,4.67% [at 11.2 µM],-5.31% [at 11.2 µM]
COc1cc2ncnc(Nc3ccc(F)c(Cl)c3)c2cc1O,25.7,inactive,inactive,,,
C/C(=C\CO)CC/C=C(\C)C(=O)O[C@@H]1O[C@H](CO)[C@@H](O)[C@H](O)[C@H]1O,-19.6,inactive,inactive,,,

# From PubChem BioAssay (NCATS)
